Screens deposited in PubChem by several laboratories.
BoNT F protease – inhibitors of Botulinum neurotoxin F light chain protease | AID 588497 | inhibition, % at 10 µM | Multiplex microsphere protease cleavage assay, flow cytometry | hit rate 0.22% among 360,000; in the data active = inhibition above about 35%, passing the limit was not always enough; inconclusive = no clear call, values can overlap the other calls; also: plate controls were buffer without enzyme for full effect and enzyme alone for no effect
MazEF act – activators of E. coli MazEF toxin-antitoxin RNase | activation, % at 20 µM | hit rate 0.32% among 350,000 | P0AE70 | FAM/BHQ RNA-DNA oligo cleavage fluorescence, 5 h; in the data active = activation above about 50%
Target sequence (P0AE70 whole entry, looked up): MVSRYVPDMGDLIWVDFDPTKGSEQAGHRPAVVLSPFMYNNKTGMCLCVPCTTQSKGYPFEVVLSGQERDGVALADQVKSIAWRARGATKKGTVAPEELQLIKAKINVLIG
VHR inh abs – DUSP3 (human) phosphatase inhibition | P51452 | recombinant VHR phosphatase, pNPP absorbance | inhibition, % at 13.3 µM | hit rate 0.52% among 290,000 | AID 1654; in the data active = inhibition above about 50%
Target sequence (P51452 whole entry, looked up): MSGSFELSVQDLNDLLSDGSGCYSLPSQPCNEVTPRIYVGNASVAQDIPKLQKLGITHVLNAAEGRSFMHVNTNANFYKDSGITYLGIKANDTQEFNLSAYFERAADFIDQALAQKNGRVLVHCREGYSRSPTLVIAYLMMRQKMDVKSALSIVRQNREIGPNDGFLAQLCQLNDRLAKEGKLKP
BoNT A protease – BoNT A light chain protease inhibition | multiplex microsphere protease substrate cleavage, flow cytometry | inhibition, % at 10 µM | hit rate 0.17% among 360,000; also: plate controls were buffer without enzyme for full effect and enzyme alone for no effect
Anthrax LF inh2 – blocks Bacillus anthracis lethal factor protease; multiplex microsphere protease cleavage assay, LF; hit rate 0.12% among 360,000; AID 588501; P15917; inhibition, % at 10 µM; also: plate controls were buffer without enzyme for full effect and enzyme alone for no effect
Autofluor counter – compound fluorescence in toxin protease inhibitor counterscreen. hit rate 3.1% among 360,000. compound autofluorescence counterscreen, microsphere flow cytometry; hits give high values. fluorescence intensity (test concentration not listed); in the data active = fluorescence intensity above about 16000; inconclusive = no clear call, values can overlap the other calls
* hit, by the source's call; ? = inconclusive; · = not tested or not shown; + = active, no number. In the library only some 4.1% were active in any assay of this set; here they are far more common. Rule as the data show it, unless noted: active = inhibition above about 30%; inconclusive = no clear call, values can overlap the other calls; inactive = below that.

SMILES	BoNT F protease	MazEF act	VHR inh abs	BoNT A protease	Anthrax LF inh2	Autofluor counter
c1nc2sc3c(c2c2nnnn12)CCC3	0	3	26	0	-2	23437*
O=C(NCC1COc2ccccc2O1)c1ccc(Br)s1 (stereo not drawn)	16	-23	17	2	-9	3930
COc1ccc(COC(=O)C2=C(C)NC(=O)NC2c2ccccc2)cc1 (stereo not drawn)	-15	-15	-28	-2	11	4033
CNc1ncnc2c1ncn2[C@H]1CN(Cc2ccc(OC)cc2)C[C@@H](CO)O1	-3	·	·	0	2	3635
O=c1nc(-c2ccccc2)c2cc(Br)ccc2[nH]1	2	11	-8	-1	-1	2821
CN(N=Nc1ccc([N+](=O)[O-])cc1)c1ccccc1	-1	+	-5	-1	1	2596
CCOC(=O)c1ccc(S(=O)(=O)N2CCN(S(=O)(=O)CC)CC2)cc1	-39	-4	24	-1	0	5312
O=C(CCl)Nc1cc(SCC(O)CO)cc([N+](=O)[O-])c1 (stereo not drawn)	-7	1	-6	-1	-1	2016
Cc1ccc2c(c1)C(=O)CC(c1ccccc1)S2 (stereo not drawn)	-6	-1	·	0	-5	2710
O=C(c1ccco1)n1nc(-c2ccco2)nc1SCc1ccccc1	5	-7	29	3	2	21774*
O=C(Nc1ccc(Cn2cccn2)cc1)c1ccc(COc2ccc(Br)cc2)cc1	4	-18	35	1	-2	4139
CC1CCCCC1NC(=O)c1nn(C)c2c1CS(=O)(=O)c1ccccc1-2 (stereo not drawn)	-4	-1	7	-1	-2	5346
COc1cc2[nH]c(=O)n(CCCCCC(=O)N3CCN(c4ccccc4)CC3)c(=O)c2cc1OC	9	1	-1	6	-2	19560*
CCc1cc(=O)oc2c(CN3CCN(C)CC3)c(O)ccc12	8	9	·	1	14	3530
CCOC(=O)C1CCN(c2nc3ccccc3nc2C(C#N)C(=O)OC(C)COC)CC1 (stereo not drawn)	-6	-11	9	11	15	4308
CC(O)(CS(=O)(=O)Cc1ccccc1)C(=O)Nc1ccc(C(F)(F)F)cc1 (stereo not drawn)	-2	3	14	?	1	23000*
Cn1c(=O)c2c(ncn2CC(=O)OCC(=O)Nc2cc(Cl)ccc2C#N)n(C)c1=O	0	-19	·	0	7	2817
Cc1ccc2c(c1)CCCO[C@]21O[C@H](CCO)C[C@H](O)[C@H]1O	-2	·	·	1	1	5909
Cc1ccc(S(=O)(=O)c2c(N)n(CCC(C)C)c3nc4ccccc4nc23)cc1	0	3	-4	2	2	22605*
CCOC(=O)CN1C(=O)C(O)(CC(=O)c2cccc(OC)c2)c2ccccc21 (stereo not drawn)	1	12	17	-1	-4	23744*
CCOC(=O)Cc1csc(NC(=O)c2c(-c3c(F)cccc3Cl)noc2C)n1	5	-13	1	4	-5	21863*
CCCc1cc(C(=O)OC)c(NC(=O)CCCC(=O)O)s1	-2	-6	17	0	3	4683
O=S(=O)(c1ccc(Cl)cc1Br)N1CCCCC1	-7	-10	-2	-2	1	20568*
O=C(CSc1nnc(Cc2cccs2)n1CCc1ccccc1)N1CCCc2ccccc21	1	2	-10	0	-2	23460*
CSc1ccc(-c2cc3c(c4c2ccn4C)C2CCC3C2)cc1 (stereo not drawn)	-17	·	·	1	1	6020
SMILES	BoNT F protease	MazEF act	VHR inh abs	BoNT A protease	Anthrax LF inh2	Autofluor counter
CCOC(=O)N1CCN(C(=O)c2cn(C)c(=O)c3c2c2ccccc2n3C)CC1	3	2	11	2	0	22295*
Cc1ccc(OCC(=O)Nc2ccc(S(=O)(=O)NC3=NCCCCC3)cc2)cc1	4	3	·	0	1	3593
CCN(C(=O)C1CCCN(c2ncnc3c2nc2n3CCCCC2)C1)c1cccc(Cl)c1 (stereo not drawn)	0	4	5	0	-4	5270
COc1cccc(CC(=O)N2CCC(CCC(=O)Nc3cccc(OC)c3)CC2)c1	0	3	2	0	-4	5816
Cc1ccc(-c2nnn(CC(=O)N(Cc3ccco3)C(C(=O)NC(C)(C)C)c3cccs3)n2)o1 (stereo not drawn)	4	6	3	1	1	22756*
CCN(CC)CCNC(=O)c1ccc(NC(=O)COc2ccc3c(c2)CCC3)cc1	0	10	·	-1	-6	6714
CC1(C)CC2CC(C)(CN2C(=O)COC(=O)c2ccc(NC(=O)CC#N)cc2)C1 (stereo not drawn)	·	3	·	·	·	·
COc1ccc(Cn2c(SCc3ccccc3C)nc3cc(OC)c(OC)cc3c2=N)cc1	·	·	14	·	·	·
Nc1c(C(=O)Nc2ccc(S(=O)(=O)N3CCCC3)cc2)sc2nc3ccc(OC(F)(F)F)cc3cc12	3	402*	-10	7	3	10897
Cc1ccc(S(=O)(=O)c2cc3c(=O)n4cccc(C)c4nc3n(Cc3ccco3)c2=N)cc1C	·	·	42	·	·	·
CCc1ccc(NC(=S)N(CCOC)C2CCN(C(C)=O)CC2)cc1	40*	1	-16	-1	26	3400
CC(=O)c1cnc(Nc2cccc(Cl)c2Cl)s1	-5	0	-3	0	1	4964
CC(=C1C(=O)c2ccccc2C1=O)N1CCC(C(N)=O)(N2CCCCC2)CC1	-2	-24	6	-1	-6	23736*
CC(C)[C@H](NC(=O)c1ccc(Cl)cc1Cl)C(=O)OCc1nc2ccsc2c(=O)[nH]1	6	3	·	0	-7	3835
CCN(C(=O)c1cc2ccccc2oc1=O)c1cccc(C)c1	-2	-7	-11	-1	-2	20635*
NC(=O)C1CCN(c2ccc(C(F)(F)F)cc2[N+](=O)[O-])CC1	3	0	34	4	-5	21870*
c1ccc(CSc2nnc(Cc3ccccc3)o2)cc1	2	1	12	0	-4	4186
Cc1ccc2nsnc2c1NS(=O)(=O)c1c(C)ccc2nsnc12	-7	16	25	-3	0	22309*
C#CCN1C(=O)C(O)(CC(=O)c2cccc(OC)c2)c2ccccc21 (stereo not drawn)	-11	8	9	0	0	3708
COC1CCC2(C)C(=CCC3C4CC(O)CC4(C)CCC32)C1 (stereo not drawn)	-4	-4	·	0	-1	3436
Cc1cc(Cl)c(S(=O)(=O)Nc2ccc3c(c2)OCCO3)cc1OCC(=O)NC1CCCCC1	1	11	7	?	-3	19863*
O=C1CC(c2ccc(O)c(O)c2)Oc2c1ccc(O)c2O (stereo not drawn)	-22	53*	14	-2	-8	4990
CC1CCN(S(=O)(=O)c2ccc(NC(=O)Cc3cccs3)cc2)CC1	1	-4	30	2	-3	20322*
O=C(c1ccc(Cl)cc1)c1cnc(Nc2ccccc2Cl)s1	-7	14	16	?	-1	20938*
O=C(NCc1nnnn1-c1ccc(F)cc1)C(=O)c1c[nH]c2ccccc12	0	-3	·	0	3	3714
